HT1080-NT tox = kills 2HG-producing HT-1080-NT fibrosarcoma cells; HT-1080-NT fibrosarcoma viability, CellTiter-Glo ATP luminescence, 48 h; Potency, µM (doses to about 46.1 µM), inactives show at the top dose activity, negative = less viability, hits mostly cytotoxic; hit rate 1.6% among 360,000; AID 686970;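 note: NT is the 2HG producing partner of a matched IDH1 knockdown line; potency is the fitted concentration of half-maximal effect; 0% = DMSO-treated cells and -100% = media-only wells without cells; nearly all actives have a fitted effect of over 55% in size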
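Read-out is CellTiter-Glo luminescence after 10 minutes at room temperature, following 48 hours' compound treatment of HT-1080-NT cells (750 cells/well, RPMI, 5% FBS, 37 degrees C).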
IL-1B inflam inh = inhibitors of inflammasome signaling (IL-1 beta secretion); THP-1 LPS/ATP IL-1B secretion, AlphaLISA, 16 h; active compounds read low; activity change, % at 57.5 µM; hit rate 4.7% among 360,000; AID 743279; in the data active = activity change below about -50%; inconclusive = mostly about -30% to -49%
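THP-1 cells pretreated 1 hr with compounds (up to 57.5 uM final), then stimulated with LPS (250 ng/mL final) plus ATP (1.25 mM final); secreted IL-1B measured by AlphaLISA after 16 hr, decreased signal indicating inhibition.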
ELG1 DNA repair = inhibitors of ELG1-dependent DNA repair in HEK293T cells. HEK293T ELG1-luciferase reporter, luminescence, 16 h; DNA damage induced by 5-fluorouridine. Potency, µM (series often up to 46.1 µM), for the others: top-dose activity change, negative = inhibition, most hits filed as inhibitors. hit rate 2.3% among 330,000. AID 504467; note: potency is the fitted concentration of half-maximal effect; nearly all actives have a fitted effect of over 55% in size
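Quantitative HTS, concentration-response format. 2,000 cells/well co-treated with 5-fluorouridine and compound, 16 hr in 5% CO2 at 37 °C; ONE-Glo luminescence read after 30 min.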
TDP1 cell noCPT = qHTS for Inhibitors of human tyrosyl-DNA phosphodiesterase 1 (TDP1): qHTS in cells in absence of CPT | DT40 Tdp1-/- hTDP1 cells, no CPT, ATP luminescence, 48 h | Potency, µM (titrated, usually from 46.2 µM), without a hit: top-dose activity change, negative = growth inhibition, hits mostly inhibitors | hit rate 15% among 420,000 | AID 686978, 2013; note: potency is the fitted concentration of half-maximal effect; nearly all actives have a fitted effect of over 55% in size
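Camptothecin absent (DMSO only). Human TDP1-complemented DT40 knockout cells, 400 cells/well, 37 °C for minimum 48 hr; ATP measured via CellTiter-Glo, 30 min dark incubation, luminescence.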
HT1080 IDH1KD tx = toxicity to HT-1080 IDH1 knockdown cells (counter line); AID 686971; hit rate 2% among 360,000; HT-1080 IDH1 knockdown viability, ATP luminescence, 48 h; Potency, µM (titrated, usually from 46.1 µM), for inactives: top-dose activity, negative = toxicity, most hits filed as cytotoxic;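 note: potency is the fitted concentration of half-maximal effect; 0% = DMSO wells and -100% = cell-free medium wells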
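In this qHTS, HT-1080 cells depleted of IDH1 are exposed for 48 h at 37 °C to compound titrations. Toxicity is scored from CellTiter-Glo luminescence, with DMSO as full viability and medium alone as none.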
DT40 TDP1 CPT = growth inhibition of DT40 Tdp1-/-;hTDP1 cells with camptothecin (screen for TDP1 inhibitors); hit rate 12% among 420,000; chicken DT40 Tdp1-/-;hTDP1 cells + 20 nM CPT, ATP luminescence, 48 h; Potency, µM (series often up to 46.2 µM), without a hit: at the top dose activity change, negative = growth inhibition, usual class: inhibitors; note: potency is the fitted concentration of half-maximal effect; nearly all actives have a fitted effect of over 55% in size
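Chicken DT40 Tdp1-/- cells stably complemented with human TDP1 were seeded at 400 cells/well in medium containing 20 nM camptothecin, exposed to pin-transferred compounds, and grown at 37 °C for at least 48 hr. Viability was read as ATP luminescence.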
An asterisk follows results filed as active; ? = inconclusive; nt = no result shown; [ ] = dose if it differs, or a comment. Only some compounds are listed: those with a hit (about 19% of all), similar ones and a draw of the others. Unless noted, calls come from the whole dose curve; as a rule, active = well fitted curve in the direction sought with a large enough effect; inconclusive = small, poorly fitted or top-dose-only effect, or another doubt; inactive = no such curve, though single readings can be large; an effect the other way counts as inactive or inconclusive. Unless noted, % is set by controls: 0 for no effect and ±100 for the full control effect.

SMILES | HT1080-NT tox | IL-1B inflam inh | ELG1 DNA repair | TDP1 cell noCPT | HT1080 IDH1KD tx | DT40 TDP1 CPT
CCCC1(CC)C(=O)NC(=O)N=C1N (centres undefined) | 2% | -7 | nt | -20% | 8% | -3%
Nc1[nH]c(C(=O)c2ccccc2)c(-c2ccc(Br)cc2)c1C(=O)c1ccc(Br)cc1 | 14% | 38 | nt | -14% | 5% | -13%
CCCc1c(-c2ccc(F)cc2)ncn1Cc1ccccc1OC | ? | -5 | nt | 2.1µM* | ? | 1.6µM*
COC(=O)[C@@]1(C)[C@H]2C(=O)N(C)C(=O)[C@H]2[C@H]2CN=C(SC)N21 | 6% | 5 | 11% | -10% | 8% | -5%
COc1ccccc1CCNC(=O)c1cc(C2CC2)nc2c1cnn2C(C)C | 4% | -11 | -9% | 23µM* | 1% | ?
NC(=O)c1cc(Br)cc2c3c([nH]c12)CCCC3 | ? | -81* | -16% | 23µM* | ? | 18µM*
O=C1OCCC1=CN1CCCCC1 | 6% | -11 | nt | -33% | 12% | 5%
O=C1N=C(N2CCOCC2)S/C1=C\c1ccncc1 | 13% | -5 | -10% | -16% | -2% | -11%
c1ccc(-c2nc(N3CCOCC3)cc(N3CCOCC3)n2)cc1 | -10% | ? | 15µM* | -17% | -4% | -27%
Clc1ccc(CN2CCCCCCC2)cc1Cl | -3% | 5 | 8% | ? | 2% | -21%
Cc1nnc(SCC(=O)Nc2cccc(S(=O)(=O)N3CCCC3)c2)n1C1CC1 | 10% | -6 | nt | 29µM* | 5% | -14%
C=CCn1cnnc1SCC(=O)Nc1cccnc1Cl | nt | nt | 18% | nt | nt | nt
O=C1c2ccccc2C(=O)N1c1ncc(Cc2ccc(Cl)cc2)s1 | 7% | 15 | ? | ? | -5% | 18µM*
COc1ccc(CCn2c(=S)[nH]c3cc(C(=O)NCc4ccco4)ccc3c2=O)cc1OC | ? | 15 | -22% | 16µM* | -29% | 21µM*
CSc1nc(N)c2c(n1)N(C)C=NS2(=O)=O | 5% | -1 | nt | -16% | 12% | 6%
C1CN(c2nc3nonc3nc2N2C[C@H]3CC[C@H]2C3)CCS1 | 4% | -5 | -8% | -5% | -8% | -4%
CCOC(=O)C1CCN(c2ncnc3c(C)csc23)CC1 | -6% | -6 | ? | 13µM* | -7% | ?
O=C(Nc1ccc(N2CCN(C(=O)c3cccs3)CC2)cc1)c1cccnc1 | 24% | -52* | ? | ? | 23% | ?
COc1cccc(CNC(=O)Nc2ccc3c(c2)N(C)C(=O)c2ccccc2S3)c1 | nt | nt | nt | ? | nt | 23µM*
COc1ccc(CC(=O)N2CCN(c3cccc(Cl)c3)CC2)cc1OC | -9% | 29 | -21% | 10µM* | -3% | ?
O=C(COc1ccccc1)Nc1cc(C(F)(F)F)ccc1N1CCCC1 | -9% | -1 | ? | ? | -17% | ?
CCC1CN(CCNC(=O)c2cc3ccccc3oc2=O)Cc2cc(OC)ccc2O1 (centres undefined) | nt | nt | nt | -9% | nt | 2%[9.04 µM]
CCOC(=O)C1CCCN(C(=O)c2ccc3nc(-c4cccc(OC)c4)oc3c2)C1 (centres undefined) | ? | 4 | ? | 2.9µM* | 6.5µM* | 3.3µM*
Cc1ccc2nc(COc3ccccc3NC(=O)c3ccccc3C)cc(=O)n2c1 | nt | nt | nt | ? | nt | -19%
c1nc(N2CCOCC2)c2c3c(sc2n1)CCCC3 | -21% | 18 | ? | ? | -23% | ?
SMILES | HT1080-NT tox | IL-1B inflam inh | ELG1 DNA repair | TDP1 cell noCPT | HT1080 IDH1KD tx | DT40 TDP1 CPT
COCCNCCCOc1ccc(C(C)(C)c2ccccc2)cc1 | -1% | -23 | 4% | ? | 4% | ?
CCOc1ccc(-c2cn3c(n2)sc2cc(C(=O)NCCc4ccc(OC)cc4OC)ccc23)cc1 | nt | nt | nt | ? | nt | -21%
Cc1c(C(=O)O)[nH]c2c1C(=O)CC(c1ccc(Cl)cc1)C2 (centres undefined) | 1% | 15 | 12% | -7% | 0% | -3%
O=C(Nc1ccn(CCCN2CCN(c3ccccc3)CC2)c(=O)n1)OCc1ccccc1 | -23% | -23 | nt | 15µM* | -1% | ?
CCC1CN(C(=O)N2CCC(C(=O)NCc3cccs3)CC2)c2ccccc2O1 (centres undefined) | nt | nt | nt | 21µM* | nt | 21µM*
Cc1ccc2nc(-c3ccccc3)c(Cc3ccsc3)n2c1 | 1% | -13 | nt | 16µM* | -6% | 15µM*
C[C@H](O)[C@@H]1C(=O)N2CCc3c([nH]c4ccccc34)[C@@H]2C[C@@H]1N(C)C(=O)Nc1ccccc1 | -10% | -10 | nt | ? | -23% | -24%
Cc1sc2nc(CN(C(=O)NC3CCCCC3)C3CCCC3)[nH]c(=O)c2c1C | 14% | -1 | 21µM* | 16µM* | 10% | ?
COc1cccc2sc(Nc3nnc(-c4cccs4)o3)nc12 | -29% | 75 | ? | 8.2µM* | ? | 3.7µM*
O=C1C(CO)C(CO)C(CO)C1CO (centres undefined) | -4% | -6 | nt | -1% | 4% | 0%
Clc1ccc(-c2csc(Nc3ccccc3)[n+]2Cc2ccco2)c(Cl)c1 | -2% | -8 | ? | 23µM* | ? | ?
O=C(Cc1ccc(Cl)cc1)Nc1cccc(S(=O)(=O)N2CCCCC2)c1 | 0% | -12 | ? | 21µM* | -10% | ?
N#CCCn1c(=O)c(-c2ccccc2)nc2cnc(N3CCOCC3)nc21 | nt | nt | nt | -12% | nt | -9%
CC(c1ccccc1)n1c(-c2cccs2)nc2c(c(=O)c3ccccc3n2C)c1=O (centres undefined) | 18% | 37 | 4% | ? | 24% | -24%
O=C(Nc1cccc(C(F)(F)F)c1)N1CCN(C(=O)Nc2cccc(C(F)(F)F)c2)CC1 | -2% | 39 | -3% | -9% | -11% | -10%
CC(NCCC(c1ccccc1)c1ccccc1)c1ccccc1 (centres undefined) | ? | ? | ? | 5.2µM* | ? | 6.5µM*

Assay outcomes: PubChem BioAssay, National Center for Advancing Translational Sciences (NCATS)
